Molecules are shown by their SMILES. Values without a mark were called inactive. Results filed as inconclusive are left out. Calls of active or inactive are those of the source. Unless noted, the call rests on the fitted dose curve; in most records, active means well fitted curve in either direction with a large enough effect (not every such curve was filed as active); inconclusive means small, poorly fitted or top-dose-only effect, or another doubt; inactive means flat fitted curve, though single readings scatter. Bounds are passed on as bounds.

From PubChem BioAssay (NCATS) come the findings set out here.

Experiment [1] concerns the target Lysosomal acid glucosylceramidase (Homo sapiens) (UniProt P04062). The experiment is described as follows: Glucocerebrosidase-p2 (AID 348; in the data active means potency below about 10 µM; further: potency means the concentration at half of the fitted maximal effect). The following applies: purified GBA, blue fluorogenic substrate, 40 min. The method in brief:
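Compounds titrated from 0.6 nM upwards against 0.2 nM enzyme in pH 5.9 citric acid/KH2PO4, taurocholate, tween-20; blue fluorogenic substrate 80 uM, 40 min room temperature, stopped and read Ex 365/Em 440 for AC50.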

Experiment [2] can be described thus: AP1 Signaling Pathway (AID 357).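 Further: ME-180 reporter cells stimulated with EGF at its EC50 level; on the % scale 0 is the no-effect control and ±100 the full control effect.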 As to conditions: ME-180 AP-1-bla reporter, EGF-induced, beta-lactamase ratio, 5 h; at 7.69 µM (top of the series) unless noted. In a few lines:
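First, ME-180 AP-1-bla cells were cultured overnight at 37 °C in low-serum Opti-MEM. Next, titrated compounds with EC50 EGF were incubated 5 hours. Finally, CCF4 was added for 2.5 hours and the 460/530 nm ratio recorded.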

Experiment [3] concerns the target Cytochrome P450 1A2 (Homo sapiens) (UniProt P05177). Briefly: p450-cyp1a2 (AID 410; calls by dose curve; further: potency means the concentration at half of the fitted maximal effect). The following applies: recombinant CYP1A2, luciferin-ME demethylation, luminescence; series mostly up to 11.4 µM. The method in brief:
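Inhibition was calculated relative to 57 uM furafylline (full inhibition). The reaction used human CYP1A2 at 20nM with Luciferin-ME at its Km, 100uM, driven by an NADPH-regenerating system for 60 min at room temperature.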

A short description of experiment [4]: NFAT Signaling Pathway (AID 444).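 Further: carbachol stimulus at about its EC50 of 1 µM final; on the % scale 0 is the no-effect control and ±100 the full control effect.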 As to conditions: Jurkat NFAT-bla M1, carbachol, beta-lactamase ratio, 5 h; at 7.69 µM (top of the series) unless noted. In a few lines:
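Read-out: CCF4 FRET ratio (460 nm/530 nm) after 1 h RT dye loading, used for %activity and AC50 from titration series. Cells: Jurkat NFAT-β-lactamase/M1 line, treated with compound plus 1 uM carbachol for 5 h, 37 °C.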

Experiment [5] can be described thus: Stat Signaling Pathway (AID 446).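 Further: ME-180 cervical cancer cells given 40 pM IL-6 alongside compound; SIE-controlled beta-lactamase reporter measured as 460/530 nm FRET emission ratio; on the % scale 0 is the no-effect control and ±100 the full control effect.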 The following applies: ME-180 (cervical carcinoma) SIE beta-lactamase reporter, IL-6 stimulated, 5 h; at 7.69 µM (top of the series) unless noted. The method in brief:
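ME-180 cells carrying a SIE-driven beta-lactamase reporter are stimulated with 40 pM IL-6 for 5 h at 37C in the presence of compound. The 460/530 nm FRET substrate ratio is read after 2.5 h at RT. Data are normalised to 300 pM IL-6 and to 125 nM JAK inhibitor controls.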

The target of experiment [6] is Glucocorticoid receptor (Homo sapiens) (UniProt P04150). Briefly: GR-GFP Redistribution (AID 450;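 active means compounds whose dose series gives a full or clear partial fitted curve of increased nuclear translocation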; further: potency means the concentration at half of the fitted maximal effect). As to conditions: U2OS GR-GFP nuclear translocation, laser cytometry, 2 h.
Experiment [7] has the same target. Briefly: GR-EFC Redistribution (AID 451; calls by dose curve; further: potency means the concentration at half of the fitted maximal effect). As to conditions: CHO-K1 GR-EFC translocation, beta-gal luminescence, 2 h. In a few lines: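 Translocation of GR-ED fusion to nuclear EA restores b-gal, read by luminescence after 1 h room-temperature detection. Engineered CHO-K1 biosensor cells, 1,000/well, exposed 2 h at 37 C to titrations up to 46 uM final.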
Experiment [8] has as its target Mitogen-activated protein kinase 10 (Mus musculus) (UniProt Q61831). The experiment is described as follows: JNK3 AlphaScreen Assay (AID 530).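 Further: kinase came from lysate of stimulated human HepG2 cells; signal reports phosphorylation of biotinylated GST-cJun 1-79 at Ser73 with 10 µM ATP; on the % scale 0 is the no-effect control and ±100 the full control effect.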 The following applies: JNK3 lysate, c-Jun phosphorylation; series mostly up to 57.1 µM. The method in brief:
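Room-temperature AlphaScreen kinase assay; pre-activated HepG2 lysate as JNK3 source, biotin-GST-cJun(1-79) substrate, 10 uM ATP, compound 15 min preincubation.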
(In general: Bead proximity is the source of the signal in Alpha formats.)

Experiment [9] deals with 3',5'-cyclic-AMP phosphodiesterase 4B (Homo sapiens) (UniProt Q07343). The experiment is described as follows: qHTS Assay for Inhibitors of PDE-IV (AID 607; active means well fitted activation curve with a large enough effect in the main read-out, with a control signal flat, not every such curve was filed as active; further: % of control where 0% means no effect). As to conditions: HEK293 ACTOne CNG channel cells, membrane potential fluorescence; series mostly up to 22.9 µM. The method in brief: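 HEK293 ACTOne cells with CNG channel (1000/well), endogenous PDE4; membrane potential dye, compounds up to 22.9 uM final. Fluorescence Ex 535/Em 590; RO 20-1724 (100 uM final) as reference.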
Background: Quantitative high-throughput screening tests each substance at several concentrations.

In experiment [10] the target is Cytochrome P450 2D6 (Homo sapiens) (UniProt P10635). The experiment is described as follows: qHTS Assay for Inhibitors and Substrates of Cytochrome P450 2D6 (AID 891; active means well fitted inhibition curve with a large enough effect;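 further: luciferin methyl ether substrate demethylated by CYP2D6 with NADPH regeneration; on the % scale 0 is the no-effect control and ±100 the full control effect; nearly all actives have a fitted effect of over 60% in size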). The following applies: recombinant CYP2D6, luciferin-ME EGE luminescence; series mostly up to 11.4 µM. In a few lines:
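Human CYP2D6 (5 nM) with 30 uM Luciferin-ME EGE (at Km) in 100 mM KPO4, compound preincubated 10 min, then NADPH regeneration system for 60 min at room temperature. Luciferin read by luminescence; normalized to 1.43 uM quinidine.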

Experiment [11] deals with Cytochrome P450 2C19 (Homo sapiens) (UniProt P33261). The experiment is described as follows: qHTS Assay for Inhibitors and Substrates of Cytochrome P450 2C19 (AID 899; active means well fitted inhibition curve with a large enough effect; further: on the % scale 0 is the no-effect control and ±100 the full control effect; nearly all actives have a fitted effect of over 60% in size). As to conditions: recombinant CYP2C19, luciferin-H EGE luminescence; series mostly up to 11.4 µM. In a few lines: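 5nM enzyme + 10uM Luciferin-H EGE (=KM), 50mM KPO4; cpd pin-transferred, 10 min 37C; NADPH regen, 60 min 37C; stopped w/ luciferin detection reagent, 20 min; luminescence. Normalized to 57uM ketoconazole (AC100).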
Sequence of Cytochrome P450 2C19 (Homo sapiens) (P33261 whole entry, looked up): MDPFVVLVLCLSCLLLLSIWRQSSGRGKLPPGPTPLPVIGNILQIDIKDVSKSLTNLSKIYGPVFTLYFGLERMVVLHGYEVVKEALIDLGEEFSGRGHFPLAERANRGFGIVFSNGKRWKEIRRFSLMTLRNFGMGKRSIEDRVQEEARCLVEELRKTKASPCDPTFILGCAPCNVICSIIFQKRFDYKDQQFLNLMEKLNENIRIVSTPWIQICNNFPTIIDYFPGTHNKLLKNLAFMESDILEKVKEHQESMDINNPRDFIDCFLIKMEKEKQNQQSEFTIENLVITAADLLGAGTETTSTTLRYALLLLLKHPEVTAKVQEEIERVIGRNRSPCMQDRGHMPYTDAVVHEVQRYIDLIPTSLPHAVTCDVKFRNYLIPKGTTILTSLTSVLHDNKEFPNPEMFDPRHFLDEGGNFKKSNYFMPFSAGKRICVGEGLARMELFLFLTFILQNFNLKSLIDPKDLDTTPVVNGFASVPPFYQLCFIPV

Sequence of Lysosomal acid glucosylceramidase (Homo sapiens) (P04062 whole entry, looked up): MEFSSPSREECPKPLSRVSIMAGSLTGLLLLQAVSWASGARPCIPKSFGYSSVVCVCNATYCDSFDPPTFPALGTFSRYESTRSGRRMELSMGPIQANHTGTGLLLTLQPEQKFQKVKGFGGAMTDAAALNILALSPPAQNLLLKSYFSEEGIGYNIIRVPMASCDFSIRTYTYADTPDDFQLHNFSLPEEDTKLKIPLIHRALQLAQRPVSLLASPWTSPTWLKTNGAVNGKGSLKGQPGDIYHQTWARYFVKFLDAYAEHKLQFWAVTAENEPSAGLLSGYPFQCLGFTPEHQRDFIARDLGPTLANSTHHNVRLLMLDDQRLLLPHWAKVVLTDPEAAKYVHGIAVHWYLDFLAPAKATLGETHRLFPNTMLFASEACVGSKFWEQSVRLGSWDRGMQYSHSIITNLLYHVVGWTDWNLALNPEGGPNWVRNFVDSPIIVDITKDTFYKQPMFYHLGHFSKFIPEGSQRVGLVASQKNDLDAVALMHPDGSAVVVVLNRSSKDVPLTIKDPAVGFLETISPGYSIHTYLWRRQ
Sequence of 3',5'-cyclic-AMP phosphodiesterase 4B (Homo sapiens) (Q07343 whole entry, looked up): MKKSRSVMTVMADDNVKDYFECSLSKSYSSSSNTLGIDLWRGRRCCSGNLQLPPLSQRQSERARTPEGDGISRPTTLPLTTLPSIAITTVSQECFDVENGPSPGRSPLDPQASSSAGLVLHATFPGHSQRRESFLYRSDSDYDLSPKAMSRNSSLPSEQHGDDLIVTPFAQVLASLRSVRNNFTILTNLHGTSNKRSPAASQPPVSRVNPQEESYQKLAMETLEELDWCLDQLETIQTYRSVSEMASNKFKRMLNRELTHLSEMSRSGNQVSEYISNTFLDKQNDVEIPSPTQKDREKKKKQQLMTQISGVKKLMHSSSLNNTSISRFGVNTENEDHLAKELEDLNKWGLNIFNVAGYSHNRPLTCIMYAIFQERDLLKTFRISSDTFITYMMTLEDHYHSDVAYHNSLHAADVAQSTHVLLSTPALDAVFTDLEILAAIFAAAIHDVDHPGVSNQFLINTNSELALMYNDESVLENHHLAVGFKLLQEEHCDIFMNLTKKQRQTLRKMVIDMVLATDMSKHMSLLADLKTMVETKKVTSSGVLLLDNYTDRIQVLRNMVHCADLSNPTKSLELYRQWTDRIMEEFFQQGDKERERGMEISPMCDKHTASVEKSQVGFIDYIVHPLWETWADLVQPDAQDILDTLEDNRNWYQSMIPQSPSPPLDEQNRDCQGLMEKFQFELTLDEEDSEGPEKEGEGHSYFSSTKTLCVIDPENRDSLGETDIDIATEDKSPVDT
Sequence of Glucocorticoid receptor (Homo sapiens) (P04150 whole entry, looked up, the tested form may be a part): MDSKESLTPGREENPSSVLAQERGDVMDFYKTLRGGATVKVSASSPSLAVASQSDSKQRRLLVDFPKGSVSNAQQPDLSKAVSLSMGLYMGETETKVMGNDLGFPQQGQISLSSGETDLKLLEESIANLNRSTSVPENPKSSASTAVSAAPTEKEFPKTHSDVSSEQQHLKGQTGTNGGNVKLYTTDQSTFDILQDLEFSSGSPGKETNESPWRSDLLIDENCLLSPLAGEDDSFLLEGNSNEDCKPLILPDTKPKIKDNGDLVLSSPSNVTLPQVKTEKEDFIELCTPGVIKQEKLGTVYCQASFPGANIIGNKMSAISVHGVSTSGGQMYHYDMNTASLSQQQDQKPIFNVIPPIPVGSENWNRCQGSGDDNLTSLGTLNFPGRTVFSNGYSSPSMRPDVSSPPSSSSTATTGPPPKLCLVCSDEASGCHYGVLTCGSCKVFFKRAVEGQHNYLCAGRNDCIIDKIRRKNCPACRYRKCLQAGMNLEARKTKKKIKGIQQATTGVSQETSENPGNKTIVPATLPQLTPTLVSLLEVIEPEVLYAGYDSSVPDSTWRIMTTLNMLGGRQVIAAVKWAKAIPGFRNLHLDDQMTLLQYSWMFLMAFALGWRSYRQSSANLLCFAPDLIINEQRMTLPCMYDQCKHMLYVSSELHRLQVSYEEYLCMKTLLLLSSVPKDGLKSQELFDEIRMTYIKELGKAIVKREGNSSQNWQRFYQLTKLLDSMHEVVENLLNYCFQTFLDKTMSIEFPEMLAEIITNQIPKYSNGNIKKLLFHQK
Sequence of Cytochrome P450 1A2 (Homo sapiens) (P05177 whole entry, looked up): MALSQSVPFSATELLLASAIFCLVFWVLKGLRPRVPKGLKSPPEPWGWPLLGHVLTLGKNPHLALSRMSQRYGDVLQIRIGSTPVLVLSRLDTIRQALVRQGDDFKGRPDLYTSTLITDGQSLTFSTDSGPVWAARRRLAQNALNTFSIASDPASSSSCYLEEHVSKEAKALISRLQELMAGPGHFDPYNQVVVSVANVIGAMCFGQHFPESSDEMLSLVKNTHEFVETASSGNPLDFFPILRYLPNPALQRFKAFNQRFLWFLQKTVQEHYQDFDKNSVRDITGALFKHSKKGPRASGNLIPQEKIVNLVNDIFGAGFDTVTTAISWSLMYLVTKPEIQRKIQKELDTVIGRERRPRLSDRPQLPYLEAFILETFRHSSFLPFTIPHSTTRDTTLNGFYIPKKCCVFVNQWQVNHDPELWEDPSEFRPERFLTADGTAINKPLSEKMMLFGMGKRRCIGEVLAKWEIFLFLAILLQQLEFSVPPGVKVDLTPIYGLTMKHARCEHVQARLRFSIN
Sequence of Cytochrome P450 2D6 (Homo sapiens) (P10635 whole entry, looked up): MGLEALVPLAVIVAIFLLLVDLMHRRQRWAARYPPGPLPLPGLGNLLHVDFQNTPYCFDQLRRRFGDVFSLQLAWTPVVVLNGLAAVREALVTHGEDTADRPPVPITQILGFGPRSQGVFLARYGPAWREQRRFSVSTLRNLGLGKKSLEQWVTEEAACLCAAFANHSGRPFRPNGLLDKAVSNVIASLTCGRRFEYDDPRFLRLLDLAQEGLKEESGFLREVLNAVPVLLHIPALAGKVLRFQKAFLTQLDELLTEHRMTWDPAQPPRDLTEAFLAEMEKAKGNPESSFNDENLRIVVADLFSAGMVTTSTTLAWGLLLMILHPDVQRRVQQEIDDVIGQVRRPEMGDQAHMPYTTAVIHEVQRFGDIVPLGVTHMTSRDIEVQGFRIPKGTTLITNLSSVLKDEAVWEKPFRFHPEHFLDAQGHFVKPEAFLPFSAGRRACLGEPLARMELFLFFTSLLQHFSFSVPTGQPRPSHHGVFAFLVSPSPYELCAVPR

For `O=C(O)[C@@H](Br)[C@H](Br)C(=O)O`, the Potency in [1] is greater than 11.4 µM; in [6], greater than 46 µM; in [7] it was greater than 9.22 µM. The activity change, negative = inhibition in [2] is -8.85%; in experiment [4], 12.2%; in [8], -1.13% [at 11.4 µM]. The Potency result in [3] was “inactive”. Further, the activity, negative = inhibition in experiment [5] was 3.93%. Moreover, in experiment [9], the compound was classed as inactive.
In the case of `N[C@@H](Cc1ccccc1)P(=O)(O)O`, the figures for the Potency in [1], in [6] and in [7] were greater than 11.4 µM, greater than 46 µM and greater than 9.22 µM, respectively. In addition, the activity change, negative = inhibition was -2.48% in [2], 12.4% in [4] and 3.3% [at 11.4 µM] in experiment [8]. In addition, in experiment [3], the Potency entry is “inactive”. For the same compound, in [5], the activity, negative = inhibition was -2.79%. For the same compound, the compound was called inactive in experiment [9].
On to `CC(C)c1ccc(C(O)(C(=O)O)c2ccc(C(C)C)cc2)cc1`, for which the values for the Potency in experiment [1], in [6] and in experiment [7] were greater than 11.4 µM, greater than 46 µM and greater than 9.22 µM, respectively. Also, the values for the activity change, negative = inhibition in experiment [2], in [4] and in experiment [8] were 2.63%, -9.63% and 5.33% [at 11.4 µM], respectively. In addition, the Potency entry in experiment [3] and in [10] was “inactive” in each case. Further, in [5], the activity, negative = inhibition is 4.5%. Also, in experiment [9], the call was inactive.
On to `CC(C)C(=O)CP(=O)(O)O`, for which the values for the Potency in experiment [1], in experiment [6] and in [7] were greater than 11.4 µM, greater than 46 µM and greater than 9.22 µM, respectively. For the same compound, the activity change, negative = inhibition was 10.1% in experiment [2], 7.02% in experiment [4] and 3.33% [at 11.4 µM] in experiment [8]. Also, the Potency result in [3] is “inactive”. Moreover, the activity, negative = inhibition in experiment [5] was 5.14%. Moreover, the call in experiment [9] was inactive.
Consider `CC(=O)OC1=CC2=CC[C@H]3[C@H]4CCC(=O)[C@@]4(C)CC(=O)[C@]3(S)[C@]2(C)CC1`, for which the Potency in [1] was greater than 11.4 µM; in [6], greater than 46 µM; in experiment [7], greater than 9.22 µM. For the same compound, the activity change, negative = inhibition in [2] is -0.915%; in experiment [3], -9.4% [at 2.29 µM]; in experiment [4] it was 2.48%; in experiment [8] it was -3.16% [at 11.4 µM]. Moreover, the activity, negative = inhibition in [5] was -7.63%. Moreover, in experiment [9], the call was inactive.
`C[C@]1(O)CC[C@H]2[C@@H]3[C@@H](O)CC4=CC(=O)CC[C@@]4(C)[C@H]3CC[C@]21C`: the Potency in experiment [1] was greater than 11.4 µM; in [6], greater than 46 µM; in experiment [7], greater than 9.22 µM. The activity change, negative = inhibition in experiment [2] was 1.55%; in experiment [3], 1.4% [at 2.29 µM]; in [4], 6.38%; in experiment [8], -3.1% [at 11.4 µM]. Further, in [5], the activity, negative = inhibition is -1.92%. Also, the compound was classed as inactive in experiment [9].
Turning to `N#CCCCC[N+]12CN3CN(CN(C3)C1)C2`, the Potency in experiment [1] is greater than 11.4 µM; in [6] it was greater than 46 µM; in experiment [7], greater than 9.22 µM. Besides, the activity change, negative = inhibition in experiment [2] was 12.8%; in experiment [3] it was 15% [at 2.29 µM]; in experiment [4], 5.06%; in [8], 0.429% [at 11.4 µM]. For the same compound, the activity, negative = inhibition in experiment [5] is -17.9%. Moreover, the outcome in experiment [9] was inactive.
On to `[N-]=[N+]=CC(=O)CC[C@H](N)C(=O)O`, for which the Potency is greater than 11.4 µM in experiment [1], greater than 46 µM in experiment [6] and greater than 9.22 µM in [7]. The activity change, negative = inhibition in experiment [2] was 6.38%; in experiment [4], -6.88%; in experiment [8], 31.7% [at 11.4 µM]. Moreover, in experiment [3], the Potency entry was “inactive”. Further, the activity, negative = inhibition in [5] was 6.39%. In [9], the call was inactive.
Turning to `O=C(O)c1cc(N=Nc2ccc([As](=O)(O)O)cc2)ccc1O`, the Potency was greater than 11.4 µM in [1], greater than 46 µM in experiment [6] and greater than 9.22 µM in experiment [7]. For the same compound, the results for the activity change, negative = inhibition in experiment [2], in experiment [4] and in experiment [8] were 6.37%, 6.3% and 2.47% [at 11.4 µM], respectively. The Potency entry in experiment [3], in [10] and in [11] was “inactive” each time. In addition, the activity, negative = inhibition in [5] was -0.258%. In addition, the compound was called inactive in experiment [9].
As for `O=C(O)C[C@H]1NCc2cc3ccccc3nc21`, the Potency in experiment [1] is greater than 11.4 µM; in experiment [6], greater than 46 µM; in experiment [7] it was greater than 9.22 µM. The activity change, negative = inhibition is 2.39% in [2], -4.9% [at 2.29 µM] in experiment [3], 13.5% in [4] and 1.75% [at 11.4 µM] in experiment [8]. Besides, the activity, negative = inhibition in experiment [5] was 5.32%. In addition, in [9], the compound was classed as inactive.
`CN(C)CCCc1c[nH]c2ccccc12`: the Potency in experiment [1] was greater than 11.4 µM; in experiment [6], greater than 46 µM; in experiment [7], greater than 9.22 µM. For the same compound, the activity change, negative = inhibition in [2] is -7.94%; in [4], -13%; in experiment [8] it was 3.98% [at 11.4 µM]. Further, the Potency entry in experiment [3] is “inactive”. The activity, negative = inhibition in experiment [5] is 1.91%. Also, the outcome in experiment [9] was inactive.
As for `c1ccc(C[N+]23CN4CN(CN(C4)C2)C3)cc1`, the Potency was greater than 11.4 µM in experiment [1], greater than 46 µM in experiment [6] and greater than 9.22 µM in experiment [7]. The activity change, negative = inhibition is 0.854% in experiment [2], -10.1% [at 2.29 µM] in experiment [3], 6.01% in [4] and -2.9% [at 11.4 µM] in experiment [8]. In [5], the activity, negative = inhibition is 6.74%. Moreover, the call in experiment [9] was inactive.
In the case of `Nc1nc(N)c(N=Nc2ccc([As](=O)(O)O)c(O)c2)c(N)n1`, the Potency in experiment [1] is greater than 11.4 µM; in experiment [3], 6.31 µM (active); in experiment [6], greater than 46 µM; in [7], greater than 9.22 µM. The activity change, negative = inhibition in experiment [2] is 1.26%; in [4], -7.71%; in [8], 1.64% [at 11.4 µM]. Besides, the activity, negative = inhibition in experiment [5] was -1.21%. Also, the compound was classed as inactive in [9].
Take `N[C@H](Cc1ccccc1)c1nn[nH]n1`: the Potency in experiment [1] is greater than 11.4 µM; in experiment [3] it was 10 µM (active); in experiment [6], greater than 46 µM; in experiment [7] it was greater than 9.22 µM. Besides, the activity change, negative = inhibition in experiment [2] was 11.1%; in experiment [4] it was 1.74%; in experiment [8], 5.89% [at 11.4 µM]. In experiment [5], the activity, negative = inhibition is -5.07%. Besides, in experiment [9], the result was inactive.
